PI4K2A inh = inhibitors of human PI4K2A; AID 1346378; Q9BTU6; 420,000 compounds, 0.13% hits; purified PI4K2A, ADP-Glo luminescence, 1 h; stronger effect = lower value; activity change, negative = inhibition, % at 76.9 µM; in the data active = activity change below about -50%; inconclusive = mostly about -30% to -49%
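Compounds are screened against recombinant PI4K2A using PI as substrate and ATP, the latter dispensed at 300 microM. Reactions run one hour at ambient temperature before ADP-Glo detection; full inhibition defined by wells lacking enzyme.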
CCT chaperon mod = modulators of cytosolic chaperonin (CCT/TRiC) activity | purified chaperonin ATPase assay, HTRF ADP detection, 30 min | activity change, % (no concentration beside the values), hits read low | 360,000 compounds, 0.3% hits; in the data active = activity change below about -30%
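ATPase activity: ADP formed was measured by HTRF Transcreener (665/615 nm ratio) after 30 min at 37 deg C with 10 uM ATP. Compounds screened at one 76 uM concentration against 40 or 20 nM TRiC in Tris pH 7.4/KCl/MgCl2/DTT buffer.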
GLS inh = glutaminase GLS (human) inhibition. GLS enzymatic activity, qHTS titration. 410,000 compounds, 0.21% hits. Potency, µM (series often up to 45.5 µM), most hits filed as inhibitors. O94925
Target sequence (O94925 whole entry, looked up): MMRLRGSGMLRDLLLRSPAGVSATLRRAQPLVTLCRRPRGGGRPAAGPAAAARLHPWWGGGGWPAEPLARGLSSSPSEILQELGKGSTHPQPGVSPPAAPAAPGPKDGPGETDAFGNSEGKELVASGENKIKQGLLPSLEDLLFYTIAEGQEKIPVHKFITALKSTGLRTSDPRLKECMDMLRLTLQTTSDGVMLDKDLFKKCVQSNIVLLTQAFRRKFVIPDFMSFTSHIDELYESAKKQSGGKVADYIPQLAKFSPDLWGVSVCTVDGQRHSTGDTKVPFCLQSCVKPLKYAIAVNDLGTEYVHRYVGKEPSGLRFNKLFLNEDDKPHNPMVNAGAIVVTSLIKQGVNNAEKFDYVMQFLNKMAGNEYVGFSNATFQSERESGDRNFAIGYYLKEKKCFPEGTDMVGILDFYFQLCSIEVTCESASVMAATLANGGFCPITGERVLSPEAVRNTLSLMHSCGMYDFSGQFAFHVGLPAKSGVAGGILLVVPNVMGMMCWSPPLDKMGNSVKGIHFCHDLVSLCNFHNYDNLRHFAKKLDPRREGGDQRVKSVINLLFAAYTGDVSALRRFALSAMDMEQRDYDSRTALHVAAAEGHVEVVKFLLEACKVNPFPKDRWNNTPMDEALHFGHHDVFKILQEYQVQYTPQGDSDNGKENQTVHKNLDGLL
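hKGA; 45 mM KH2PO4 pH 8.2 + 0.02% Tween-20; cpd via pin tool; 1 mM Gln soln; GluOx/HRP/Amplex Red; RT 30 min; fluor. t0 & final.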
PINK1 expr mod = modulators of PINK1 expression; AID 624263; Potency, µM (series often up to 76.6 µM), usual class: activators; PINK1 immunofluorescence, high-content cytometry, 24 h; 410,000 compounds, 0.2% hits; active = well fitted activation curve with a large enough effect; inconclusive = small, poorly fitted or top-dose-only effect; cell line not stated here; note: nearly all actives have a fitted effect of over 65% in size
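Compound titrations (5 concentrations, 24 h) on a stable cell line; DMSO and CCCP controls. Endpoint: fixed-cell PINK1 immunofluorescence with mitochondrial, cell and nuclear markers, scanned by microplate cytometer.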
Tb PGK inh = inhibitors of T. brucei phosphoglycerate kinase; P07378; PGK/GAPDH coupled, Kinase-Glo luminescence, 60 min; Potency, µM (series often up to 57.5 µM), actives largely listed as inhibitors; 380,000 compounds, 0.043% hits; AID 602233; note: nearly all actives have a fitted effect of over 60% in size
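Recombinant glycosomal PGK reaction used 1,3-bisphosphoglycerate generated in-well by GAPDH (100nM final) in 100mM TEA pH 7.6, 5mM MgCl2, 0.01% Tween-20. After 60 minutes at room temperature, ATP was read by Kinase-Glo Plus luminescence end-point.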
Hits are given with their value; - = inactive; ? = inconclusive; . = not tested or not shown. A selection: hits, their analogues and other compounds. The true share with any hit is near 0.78%. Unless noted, calls come from the whole dose curve; as a rule, active = well fitted curve in the direction sought with a large enough effect; inconclusive = small, poorly fitted or top-dose-only effect, or another doubt; inactive = no such curve, though single readings can be large; an effect the other way counts as inactive or inconclusive.

SMILES | PI4K2A inh | CCT chaperon mod | GLS inh | PINK1 expr mod | Tb PGK inh
O=C(c1ccc(Br)cc1)c1cc2ccc(O)cc2oc1=O | - | - | - | - | -
CCCS(=O)(=O)NCc1c(C)ncc2c1CCN(C(=O)c1cccc(Cl)c1F)C2 | . | . | . | - | .
COc1ccnc2c1c(=O)n(Cc1ccc(Cl)cc1)c(=O)n2C | - | - | ? | - | -
N#C/C(=C/c1ccc(N2CCCCC2)cc1)c1cccc(F)c1 | - | - | - | ? | -
CCOC(=O)c1ccc(N2C(=O)C3CC=CCC3C2=O)cc1 (centres undefined) | - | -46 | - | - | .
O=C(NC[C@@H]1CCCN2CCCC[C@H]12)c1cnn(-c2nccc(-c3cc4ccccc4o3)n2)c1C1CC1 | . | . | . | - | .
COc1ccc(NC(=O)N2CCc3ccccc32)cc1 | -54 | - | - | - | ?
CN(Cc1ccccc1)C(=O)C1CCN(S(=O)(=O)c2cccc3nonc23)CC1 | - | - | 10µM | - | -
O=C(CC(c1ccco1)C1CCCCC1=O)c1ccco1 (centres undefined) | - | -37.9 | - | - | -
COCCNC(=O)/C(C#N)=C/c1cccc(/C=C(\C#N)C(=O)NCCOC)c1 | - | - | - | - | -
CC[C@@]1(O)C(=O)OCc2c1cc1n(c2=O)Cc2c-1nc1ccccc1c2/C=N/OC(C)(C)C | - | . | . | . | .
COc1ccc(-c2ccnc(-n3ncc(C(=O)NCc4cccnc4)c3C3CC3)n2)cc1F | . | . | . | - | .
Cc1coc(NC(=O)CSc2nc(-c3ccc(Cl)cc3)cc(C(F)(F)F)c2C#N)n1 | - | - | - | - | -
O=c1c2c([N+](=O)[O-])cc([N+](=O)[O-])cc2sn1Cc1ccccc1 | - | - | 1.8µM | - | -
CC1=NN(c2ccc(S(=O)(=O)O)cc2Cl)C(=O)C1 | -61.4 | - | - | - | -
O=C(CO)NCCCOc1cccc(CN2CCCCC2)c1 | . | . | - | . | .
N=c1ccn(Cc2ccc(Cl)cc2)cc1 | - | - | - | ? | -
CC1Oc2ccccc2C=C1/C=C1/SC(N2CCOCC2)=NC1=O (centres undefined) | - | -39 | - | - | -
Cc1oc(-c2ccccc2NC(=O)c2ccccc2)nc1CNC(=O)c1cccc(-n2cccn2)c1 | . | . | . | - | .
C#Cc1ccc([C@H]2C=C(C(=O)NCc3ccccc3)O[C@@H](OCC)[C@@H]2CCCO)cc1 | - | -68 | - | - | -
Cc1onc(-c2c(Cl)cccc2Cl)c1C(=O)NC1C(=O)N2C1SC(C)(C)C2C(=O)O (centres undefined) | - | - | 12.6µM | - | -
CCCOC(=O)C(C)n1c(-c2ccccc2)nc2ccccc2c1=O (centres undefined) | - | - | - | 8.91µM | -
COC(=O)c1cc(CNC(=O)c2cccc(N(C)C)c2)cc(NC(=O)c2ccccc2Cl)c1 | . | . | . | - | .
CC1(C)CC(=O)C(C2C3=C(CC(C)(C)CC3=O)Oc3c(Br)cc(Br)cc32)=C(O)C1 (centres undefined) | - | - | - | 22.4µM | -
Cn1c(NCCCN2CCOCC2)nc2c1c(=O)n(Cc1ccc(Cl)cc1Cl)c(=O)n2C | - | - | 2.5µM | - | -
SMILES | PI4K2A inh | CCT chaperon mod | GLS inh | PINK1 expr mod | Tb PGK inh
Cc1cccc(NC(=S)N(Cc2ccco2)C(C)c2cccs2)c1 (centres undefined) | - | - | - | - | -
O=[N+]([O-])c1cc2c(c([N+](=O)[O-])c1)Nc1ccccc1O2 | - | - | - | 14µM | -
O=C(Nc1ccc2c(c1)nc1n2CCN(Cc2ccccc2)C1)NC1CCCCC1 | - | - | - | 10µM | -
Cc1ccc(/C(C#N)=C\c2ccc(N3CCOCC3)o2)cc1 | - | - | ? | ? | .
COc1ccc(-c2cc(C#N)nc(Cl)n2)cc1 | - | - | - | - | -
Nc1ccc(O)c(C(=O)O)c1 | - | . | 16µM | . | .
Cc1ccc(N(CC(=O)NC2CCCCCC2)S(=O)(=O)c2c(C)nn(C)c2C)cc1 | - | -47 | - | - | -

Screening results deposited in PubChem by National Center for Advancing Translational Sciences (NCATS).
